Read-out in assay [1]: Interleukin-1 alpha (IL1a), IL1A (gene 3552)
The experiment in a line: BSK_BF4T_IL1a: BioMAP Diversity Plus: BF4T Assay for Interleukin-1 alpha (IL1a) Biomarker Activity (AID 2284264). Conditions: primary human bronchial epithelial cells with fibroblasts. A digest of the protocol: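 Human bronchial epithelial cells co-cultured with dermal fibroblasts, dosed and read at 24 h. Secreted/surface IL-1α quantified by ELISA; gain-of-signal fitted relative to DMSO baseline. Parallel SRB total-protein staining tracked cytotoxicity.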

Read-out in a further assay: Decorin, DCN (gene 1634)
Kind of assay: BSK_MyoF_Decorin: BioMAP Diversity Plus: MyoF Assay for Decorin Biomarker Activity (AID 2284265). Conditions: primary human lung fibroblasts. A digest of the protocol: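 ELISA readout of decorin, 24 h post-dosing; primary human lung fibroblast (MyoF) culture; gain-of-signal fit vs DMSO baseline.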

Read-out in assay [2]: KRT18 (gene 3875)
Kind of assay: BSK_BF4T_Keratin818: BioMAP Diversity Plus: BF4T Assay for Keratin 818 Biomarker Activity (AID 2284266). Conditions: primary human bronchial epithelial cells with fibroblasts. A digest of the protocol: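 Co-culture of human bronchial epithelial cells and dermal fibroblasts, chemical exposure 24 h. Keratin 8/18 measured by ELISA; positive-direction fit vs DMSO. SRB total protein run in parallel cultures for cytotoxicity.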

Assay [3] is described as follows: BSK_MyoF_SRB: Viability Assessment in the BioMAP Diversity Plus: MyoF Assay (AID 2284267).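 Further: total protein by SRB absorbance in parallel cultures as cytotoxicity measure.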 Conditions: primary human lung fibroblasts. A digest of the protocol: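 Human lung fibroblasts dosed with chemical and assessed 24 h later for overt cytotoxicity in parallel cultures. Total protein quantified by sulforhodamine B staining (0.1% SRB after 10% TCA fixation), read at 560 nm, analysed in positive direction versus DMSO baseline.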

Read-out in assay [4]: Matrix Metallopeptidase 1 (MMP1), MMP1 (gene 4312)
The experiment in a line: BSK_MyoF_MMP1: BioMAP Diversity Plus: MyoF Assay for Matrix Metallopeptidase 1 (MMP1) Biomarker Activity (AID 2284268). Conditions: primary human lung fibroblasts. In outline:
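Cells: human lung fibroblasts. Exposure: 24 h chemical dosing. Detection: ELISA for MMP1. Analysis: upward fitting against DMSO negative control.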

Read-out in assay [5]: TIMP metallopeptidase inhibitor 1 (TIMP1), TIMP1 (gene 7076)
Kind of assay: BSK_MyoF_TIMP1: BioMAP Diversity Plus: MyoF Assay for TIMP metallopeptidase inhibitor 1 (TIMP1) Biomarker Activity (AID 2284269). Conditions: primary human lung fibroblasts. A digest of the protocol: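 Primary human lung fibroblasts, MyoF multiplex system; chemical exposure 24 h; TIMP-1 by ELISA; positive fitting direction vs DMSO control.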

Read-out in assay [6]: Matrix Metallopeptidase 1 (MMP1), MMP1 (gene 4312)
The experiment in a line: BSK_BF4T_MMP1: BioMAP Diversity Plus: BF4T Assay for Matrix Metallopeptidase 1 (MMP1) Biomarker Activity (AID 2284270). Conditions: primary human bronchial epithelial cells with fibroblasts. A digest of the protocol: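 Co-culture of human bronchial epithelial cells and dermal fibroblasts; MMP-1 levels measured by ELISA 24 hours after chemical dosing, relative to DMSO. Cytotoxicity checked in parallel cultures by SRB total-protein staining.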

Read-out in assay [7]: Plasminogen Activator Inhibitor-1 (PAI1), SERPINE1 (gene 5054)
Kind of assay: BSK_BF4T_PAI1: BioMAP Diversity Plus: BF4T Assay for Plasminogen Activator Inhibitor-1 (PAI1) Biomarker Activity (AID 2284273). Conditions: primary human bronchial epithelial cells with fibroblasts. In outline:
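Co-culture of human bronchial epithelial cells and dermal fibroblasts exposed to compound for 24 h. PAI-1 measured by ELISA; activity fitted in positive direction versus DMSO. Parallel SRB staining assessed overt cytotoxicity.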

Read-out in assay [8]: Matrix Metallopeptidase 9 (MMP9), MMP9 (gene 4318)
Kind of assay: BSK_BF4T_MMP9: BioMAP Diversity Plus: BF4T Assay for Matrix Metallopeptidase 9 (MMP9) Biomarker Activity (AID 2284276). Conditions: primary human bronchial epithelial cells with fibroblasts. In outline: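 Co-culture of human bronchial epithelial cells and dermal fibroblasts dosed for 24 h; MMP-9 quantified by ELISA and fitted upward versus DMSO. Cytotoxicity monitored in parallel cultures by SRB total-protein staining at the biomarker time point.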

Read-out in assay [9]: Interleukin-8 (IL8), CXCL8 (gene 3576)
Kind of assay: BSK_IMphg_IL8: BioMAP Diversity Plus: IMphg Assay for Interleukin-8 (IL8) Biomarker Activity (AID 2284277). Conditions: primary human endothelial cells with macrophages. A digest of the protocol: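 Co-culture of human venular endothelial cells and macrophages exposed to chemicals for 24 h; IL-8 quantified by ELISA and compared against the DMSO baseline, with SRB total-protein staining in parallel cultures for cytotoxicity.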

Read-out in assay [10]: Interferon-inducible T-cell alpha chemoattractant (ITAC), CXCL11 (gene 6373)
Kind of assay: BSK_BE3C_ITAC: BioMAP Diversity Plus: BE3C Assay for Interferon-inducible T-cell alpha chemoattractant (ITAC) Biomarker Activity (AID 2284279). Conditions: primary human bronchial epithelial cells. A digest of the protocol: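 Steps: dose human bronchial epithelial cells with chemical; incubate 24 h; measure I-TAC by ELISA; fit endpoint in positive direction against DMSO control. Cytotoxicity was checked in parallel cultures by SRB staining at harvest.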

Read-out in assay [11]: Interleukin-8 (IL8), CXCL8 (gene 3576)
Kind of assay: BSK_BE3C_IL8: BioMAP Diversity Plus: BE3C Assay for Interleukin-8 (IL8) Biomarker Activity (AID 2284280). Conditions: primary human bronchial epithelial cells. A digest of the protocol:
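IL-8 signal gain, normalised to DMSO vehicle, was scored after a 24 h chemical exposure of primary human bronchial epithelial cells, with detection by ELISA.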

Read-out in assay [12]: KRT18 (gene 3875)
The experiment in a line: BSK_BE3C_Keratin818: BioMAP Diversity Plus: BE3C Assay for Keratin 818 Biomarker Activity (AID 2284282). Conditions: primary human bronchial epithelial cells. A digest of the protocol: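 Human primary bronchial epithelial cells in the BE3C system were exposed to test chemical for 24 h, then Keratin 8/18 was quantified by ELISA. Activity was fitted in the positive direction against DMSO as negative control and baseline.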

Read-out in assay [13]: Matrix Metallopeptidase 3 (MMP3), MMP3 (gene 4314)
Kind of assay: BSK_BF4T_MMP3: BioMAP Diversity Plus: BF4T Assay for Matrix Metallopeptidase 3 (MMP3) Biomarker Activity (AID 2284271). Conditions: primary human bronchial epithelial cells with fibroblasts. In outline:
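Co-culture of human bronchial epithelial cells and dermal fibroblasts dosed 24 h; MMP-3 measured by ELISA, positive-direction fit versus DMSO. Cytotoxicity tracked by SRB total-protein staining (560 nm) in parallel cultures.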

Read-out in assay [14]: Tissue plasminogen activator (tPA), PLAT (gene 5327)
The experiment in a line: BSK_BF4T_tPA: BioMAP Diversity Plus: BF4T Assay for Tissue plasminogen activator (tPA) Biomarker Activity (AID 2284272). Conditions: primary human bronchial epithelial cells with fibroblasts. In outline:
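tPA level quantified by ELISA at 24 h post-treatment in bronchial epithelial/dermal fibroblast co-cultures, gain of signal scored against DMSO baseline. Parallel cultures stained with 0.1% SRB (560 nm) to flag overt cytotoxicity.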

Read-out in assay [15]: urokinase Plasminogen Activator (uPA), PLAU (gene 5328)
Kind of assay: BSK_BF4T_uPA: BioMAP Diversity Plus: BF4T Assay for urokinase Plasminogen Activator (uPA) Biomarker Activity (AID 2284275). Conditions: primary human bronchial epithelial cells with fibroblasts. In outline:
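Co-culture of human bronchial epithelial cells and dermal fibroblasts; uPA quantified by ELISA 24 hours after dosing, fitted relative to DMSO. Parallel SRB total-protein staining assessed overt cytotoxicity.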

Read-out in assay [16]: Epidermal growth factor receptor (EGFR), EGFR (gene 1956)
The experiment in a line: BSK_BE3C_EGFR: BioMAP Diversity Plus: BE3C Assay for Epidermal growth factor receptor (EGFR) Biomarker Activity (AID 2284281). Conditions: primary human bronchial epithelial cells. A digest of the protocol: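 Compound is added to human bronchial epithelial cells, cells incubate 24 h, then EGFR is detected by ELISA. Values reflect positive-direction fitting relative to DMSO.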

Structures are written as SMILES. Where “and” joins values, the source holds several entries; their conditions need not be identical. Equal values may be shown once. A structure can be active in one record and inactive in another. Calls of active or inactive are those of the source. How the source made its calls: active means hit-call score of the fitted dose curve at least 0.9, where 1 is the maximum; inactive means score below 0.9.

The AC50 is the concentration giving half of the maximal activity seen. On to `O=C(Cl)C(F)(F)C(F)(F)C(F)(F)C(F)(F)C(F)(F)C(F)(F)C(F)(F)C(F)(F)F`, for which the AC50 in assay [1] was 45.4 µM (active) and 45.6 µM (active) and 56.8 µM (active); in the assay with KRT18 (gene 3875) [2], 44.5 µM (active) and 46.1 µM (active) and 44.3 µM (active); in [3], 26 µM (active) and 21.7 µM (active) and 20.3 µM (active); in [6] it was 55.2 µM (active); in assay [8] it was 46.1 µM (active) and 52.4 µM (active) and 49.7 µM (active); in assay [9] it was 6.67 µM (active) and 5.95 µM (active) and 19.6 µM (active). The AC50 in assay [10] was 48.3 µM (active) and 46.7 µM (active) and 48.2 µM (active); in [11], 30 µM (active) and 43.4 µM (active) and 38.6 µM (active); in the assay with KRT18 (gene 3875) [12], 47.8 µM (active) and 43.9 µM (active) and 46.8 µM (active). Besides, the outcome in the assay with Decorin, DCN (gene 1634) was “inactive”; in assay [4], “inactive”; in assay [5], “inactive”; in [6] it was “inactive”; in assay [7], “inactive”.
`FC(F)(F)C(F)(F)C(F)(F)C(F)(F)C(F)(F)C(F)(F)CC1CO1` (centres undefined): the outcome in [1] was “inactive”; in the assay with Decorin, DCN (gene 1634), “inactive”; with KRT18 (gene 3875) [2] it was “inactive”; in [3] it was “inactive”; in assay [4], “inactive”; in [5] it was “inactive”. The outcome in assay [6], in assay [13], in assay [14], in assay [7], in assay [15] and in [8] was inactive. The outcome (in [9]; in assay [10]; in assay [11]; with KRT18 (gene 3875) [12]) was inactive.
On to `C=C(C)C(=O)OCC(F)(F)C(F)(F)C(F)(F)C(F)(F)C(F)(F)C(F)(F)C(F)(F)F`, for which the outcome in [1] was “inactive”; in the assay with Decorin, DCN (gene 1634), “inactive”; with KRT18 (gene 3875) [2], “inactive”; in assay [3] it was “inactive”; in assay [4], “inactive”; in assay [5], “inactive”. Further, the outcome in assay [6], in assay [7], in [15], in assay [8], in assay [9] and in assay [10] was inactive. The outcome (in assay [11]; in [16]; with KRT18 (gene 3875) [12]) was inactive.
Regarding `CCCCOCCOCCOC(=O)CCCCC(=O)OCCOCCOCCCC`, the outcome with Decorin, DCN (gene 1634) was “inactive”; in [3] it was “inactive”; in assay [4] it was “inactive”; in assay [5] it was “inactive”.

The record behind these values is PubChem BioAssay (EPA / NIEHS).
